Source: PubChem
The entries come from a sample that favours hits as a whole.
Cycloheximide cs: Cycloheximide Counterscreen for Small Molecule Inhibitors of Shiga Toxin. cell reporter, cycloheximide protein synthesis inhibition counterscreen. AID 2314, 2010. 300,000 tested, 12% active. max response, %; in the data active = max response mostly above about 13%, no sharp cut-off; inactive = mostly below about 14%; note: read at 38.3 µM for the half of the compounds with a filed dose; 0% is about no effect
AMA1 RON2 block: qHTS for Inhibitors of AMA1-RON; Towards Development of Antimalarial Drug Lead: Primary Screen; Plasmodium falciparum AMA1 (3D7) - RON2 peptide interaction; AlphaScreen AMA1-biotinylated RON2 peptide binding; Potency, µM (highest dose often 58.2 µM), inactives show top-dose activity change, negative = inhibition, most hits filed as inhibitors; 360,000 tested, 0.2% active; active = well fitted inhibition curve with a large enough effect; inconclusive = small, poorly fitted or top-dose-only effect; inactive = no such curve, though single readings can be large or run the other way;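 note: potency is the fitted concentration of half-maximal effect; 0% = vehicle wells and -100% = peptide control; nearly all actives have a fitted effect of over 45% in size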
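AMA1 (3D7) with his tag at 25 nM final met compounds first, then biotinylated RON2 peptide at 25 nM; detection used donor plus acceptor beads, 10 µg/mL apiece, read by AlphaScreen after 30 min at room temperature.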
Marburg entry inh: qHTS for inhibitors of binding or entry into cells for Marburg Virus. Marburg virus pseudotyped entry inhibition, cell reporter. Potency, µM (series often up to 37.8 µM), for the others: at the highest dose activity change, negative = inhibition, usual class: inhibitors. 300,000 tested, 1.8% active; calls by dose curve; tested in HEK293 cells; note: potency is the fitted concentration of half-maximal effect; % is set by controls: 0 for no effect and ±100 for the full control effect
Lassa entry inh: qHTS for Inhibitors of binding or entry into cells for Lassa Virus | Potency, µM (doses to about 37.9 µM), without a hit: top-dose activity change, negative = inhibition, usual class: inhibitors | Lassa virus pseudotype entry inhibition, cell reporter | 300,000 tested, 1.2% active; calls by dose curve; tested in HEK293 cells; note: potency is the fitted concentration of half-maximal effect; % is set by controls: 0 for no effect and ±100 for the full control effect; nearly all actives have a fitted effect of over 50% in size
Shiga inhibitor: A qHTS for Small Molecule Inhibitors of Shiga Toxin. inhibition, % at 38.7 µM. Vero cells, Shiga toxin protein synthesis inhibition reporter. 290,000 tested, 9.2% active; in the data active = inhibition mostly above about 28%, no sharp cut-off; inactive = mostly below about 43%; note: 0% is about no effect
* hit, by the source's call; ? = inconclusive; nt = not tested or not shown; [ ] = another dose, or the depositor's remark.

SMILES	Cycloheximide cs	AMA1 RON2 block	Marburg entry inh	Lassa entry inh	Shiga inhibitor
CCN(CC)c1ccc(NC(=O)CCCCC(=O)Nc2ccc(N(CC)CC)cc2)cc1	nt	-4%	nt	nt	nt
COc1ccc(-c2cc(CS(=O)(=O)c3ccccc3)on2)cc1	41*	-9%	?	-3%[46.1 µM]	68*
OC[C@H]1OC(Nc2ccc(N=Nc3ccccc3)cc2)[C@@H](O)[C@@H](O)[C@@H]1O (stereo not given in full)	37*	-6%	nt	nt	112*
Cc1ccc(Nc2ncccc2C(N)=O)cc1[N+](=O)[O-]	39*	-11%	?	15%	50*
Cc1c(C(=O)N2CCc3ccccc32)oc2c1C(=O)CC(C)(C)C2	32*	-3%	?	-12%	69*
COc1ccc(NC(=O)c2ccc(NCC3CCCO3)c([N+](=O)[O-])c2)cc1 (stereo not given)	17	-4%	9%[46.1 µM]	15%[46.1 µM]	23
CC(C)=CCOc1ccc2ccc(=O)oc2c1	21*	-2%	nt	nt	35*
O=C(Cc1cn2ccsc2n1)OCc1ccccc1	27*	2%	7.1µM*	5µM*	62*
O=C(N/N=C/C=N/NC(=O)c1ccco1)c1ccco1	12	39%	2%[46.1 µM]	21%[46.1 µM]	-10
CC(=O)Oc1ccc(-c2csc(Nc3ccc(Cl)cn3)n2)cc1	42*	-1%	nt	nt	39*
Cc1csc2nc(CSc3nc4ccccc4o3)cn12	53*	-11%	-1%	?	71*
COc1cc(/C=N/NC(=O)C23CC4CC(CC(C4)C2)C3)cc(Br)c1O	4	26%	?	4%	26*
Cc1cc(C)cc(N=c2c([N+](=O)[O-])nn(-c3cccc(Cl)c3)n2O)c1	-4	-29%	-15%	0%	-8
OCc1ccnc2c(O)cccc12	4	11µM*	?	4.1µM*	21
N/C(=N\OC(=O)COc1ccc2ccccc2c1)c1ccccn1	67*	8%	?	?	128*
CCN(CC)C(=O)C(=O)c1cn(CCOc2ccccc2)c2ccccc12	0	7%	?	-9%[46.1 µM]	19
NC(=O)C1=C[C@@H](c2ccc(Br)cc2)C[C@@H](OCc2ccc(CO)cc2)O1	1	7%	nt	nt	-4
CCOc1ccc(OCc2ccc(C(=O)N3N=C(C(F)F)CC3(O)C(F)F)o2)cc1 (stereo not given)	10	33%	-7%	-1%	3
CC12CCC=CC1C(c1ccc(/C=C/c3ccccc3)cc1F)N(Cc1ccccc1)C2=O (stereo not given)	18	nt	nt	nt	19
COc1ccc(/C=C(\NC(=O)c2ccccc2)C(=O)NC2CCCCC2)cc1	nt	nt	nt	-2%[46.1 µM]	nt
CCc1ccc2[nH]c(C(=O)N(C)c3ccc(F)cc3F)cc2c1	12	6%	-2%	2%	-4
COc1ccccc1-c1noc2c1C(=O)NCC2	nt	-6%	nt	nt	nt
O=C(Nc1ccccc1)c1cccc(S(=O)(=O)Nc2cccc(F)c2)c1	nt	nt	nt	-8%[46.1 µM]	nt
Cc1c2cc[n+](CCN3CCCCC3)cc2c(C)c2c1[nH]c1ccc(O)cc12	nt	-25%	?	11%	nt
CCOC(=O)Nc1ccc2c(c1)N(C(=O)CCN(CC)CC)c1ccccc1CC2	-2	-1%	nt	nt	nt
SMILES	Cycloheximide cs	AMA1 RON2 block	Marburg entry inh	Lassa entry inh	Shiga inhibitor
CCCCc1cc(=O)oc2cc(OCC(=O)N(CC)CC)ccc12	1	1%	?	3%	-6
COc1cccc(OC)c1C(=O)Nc1nc2cc3c(cc2s1)OCO3	-2	-7%	0%[46.1 µM]	23%[46.1 µM]	16
O=[N+]([O-])c1ccc(C=NN2CCCCCC2)cc1	nt	25µM*	?	?	nt
O=C(NC1CCCCCCC1)c1ccc2c(c1)OCO2	42*	7%	-19%	-20%	48*
O=C1N[C@@H]2[C@H](CCCCC(=O)Oc3ccc([N+](=O)[O-])cc3)SC[C@H]2N1	-6	nt	nt	nt	-7
CCOC(=O)Cc1csc(NC(=O)c2ccc(Br)o2)n1	38*	7%	8%	6%	36*
O=C(CCC1CCCCC1=O)c1ccccc1 (stereo not given)	18	-5%	-5%	-2%	33
Cc1csc(NC(=O)CCN2C(=O)c3ccccc3S2(=O)=O)n1	16	12%	-1%	7%	55*
COc1ccc(Nc2nc(CC(C)=O)ns2)cc1	27*	2%	16%	?	68*
CC(=O)NC1C(=O)N(CCN2CCOCC2)c2ccc(C)cc21 (stereo not given)	-4	32µM*	nt	nt	-7
COc1ccc(C(=O)NNS(=O)(=O)c2ccc(OC)cc2)cc1	8	0%	nt	nt	-16
COc1cc(OC)c(OC)cc1CN1CCN(c2ccccc2OC)CC1	-3	-28%	-15%	31%[14.3 µM]	-6
O=C(c1cccc(-c2ccc(O)cc2)c1)N1CCOCC1	13*	-9%	-8%[46.1 µM]	-2%	22
CCN(Cc1ccccc1)S(=O)(=O)c1csc(C(N)=O)c1	-1	7%	nt	nt	-5
CCOC(=O)c1cc(C)n(CCc2cnc[nH]2)c1C	15*	-5%	29%	?	27
Cn1nnc2c(NCc3ccccc3Cl)ncnc21	nt	nt	nt	10%[46.1 µM]	nt
CC(C)OCCOc1ccc2oc(-c3ccco3)cc(=O)c2c1	19*	-10%	1%	2%	27
Cc1ccc(NC(=S)Nc2ccc(F)cc2)c(C)c1	10	7%	-9%[46.1 µM]	-16%	19
COc1ccc(-c2cc3ncnc(Cl)c3s2)cc1	33*	-2%	-10%[46.1 µM]	-26%[46.1 µM]	58
CCOc1ccc2nc(SCC(=O)c3cccs3)sc2c1	42*	99%	?	?	139*
Cc1cccc(NC(=S)NNC(=S)NC2CCCCC2)c1C	16*	90%	25%[46.1 µM]	-9%[46.1 µM]	44*
CC(=O)N1N=C(c2ccccc2OC(=O)/C=C/c2ccccc2)CC1c1ccccc1 (stereo not given)	1	?	0%	?	2
O=C(O)C1=C[C@@H](c2ccc(Br)cc2)C[C@@H](OCc2ccc(CO)cc2)O1	3	2%	nt	nt	-7
COc1ccc(NC(=O)NCCc2ccc(Cl)cc2)cc1OC	9	1%	0%	7%	30
CC(=O)Nc1cccc(NC(=O)Nc2cccc3ccccc23)c1	10	-4%	nt	nt	-24
Fc1ccc(CCNC(=S)Nc2ccc(F)cc2)cc1	36*	6%	5%	-6%	47*
Cc1ccc(S(=O)(=O)/C(C#N)=C/c2c[nH]c3ccccc23)cc1	-3	-10%	-20%	0%	-13
COc1ccc(-n2nc(C(=O)NCC(=O)N3CCC4(CC3)OCCO4)c3ccccc3c2=O)cc1Cl	23*	19%	-13%	?	54*
CCOC(=O)c1c(Cc2cccc(Cl)c2)c[nH]c1C	8	-8%	2%[46.1 µM]	-4%[46.1 µM]	-22
Cc1nn(CC(=O)NCc2ccc(N(C)C)cc2)c(=O)c2nn(-c3ccccc3)c(C)c12	nt	nt	nt	2%[46.1 µM]	nt
